High-throughput results (PubChem BioAssay)
In the library only some 1.6% were active in any assay of this set; here they are far more common.
KCNQ2 enhance – KCNQ2 (rat) channel potentiation | CHO-K1 KCNQ2, FluxOR thallium flux fluorescence; active compounds read high | B-score at 10 µM | actives 0.54% (n = 310,000) | AID 2239 | O88943;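 active = fluorescence ratio B-score at least 3 SD of library B-scores, with initial fluorescence B-score within 3 of them, cut at about 5.3 in these data; same plate scores as AID 2156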;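 also: B-score of peak minus minimum over baseline fluorescence ratio after K+ and Tl+ stimulus; positive B-score means potentiation of KCNQ2 with more thallium influx and brighter signal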
KCNQ2 block – blocks the rat KCNQ2 potassium channel; actives 1.1% (n = 310,000); B-score at 10 µM; CHO-K1 KCNQ2, FluxOR thallium flux, 20 min; active compounds read low; O88943;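 active = fluorescence ratio B-score at most minus 3 library SDs, with starting brightness B-score within 2 library SDs, cut at about -5.5 in these data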
Kir21 confirm – confirmation of mouse Kir2.1 potassium channel inhibitors; shares compounds with KCNQ2 enhance; Kir2.1-expressing cells, FluxOR thallium flux fluorescence; active compounds read low; Tl flux remaining, % of negative control (active compounds read low), % at 10 µM; actives 41% (n = 2,300); AID 2032;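 active = Primary-screen hit whose thallium flux fell at least 3 control SD below untreated wells in both duplicates, with normal baseline fluorescence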
HEK293 Tl flux – parental HEK293 activity in Kir2.1 inhibitor counter-screen | shares compounds with KCNQ2 enhance | parental HEK293 cells, FluxOR thallium flux fluorescence; 0% = unstimulated blank wells | FluxOR signal as % of negative control (100 = no effect), % at 10 µM | actives 19% (n = 2,300) | AID 2105;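 active = dye signal at least 3 control SD above or below untreated wells in both duplicates, raw fluorescence within 3, either direction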;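 also: percent is based on the flux ratio of peak minus minimum fluorescence over baseline F0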
CHO-K1 Tl ctr – alters thallium flux in parental CHO-K1 cells, KCNQ2 counter-screen; shares compounds with KCNQ2 enhance; FluxOR thallium flux fluorescence; zero = vehicle mean+3SD, 100% = vehicle-minus-blank window; activity increase over 3SD of controls, % at 10 µM; actives 43% (n = 1,200); AID 2282;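 active = signal rise of at least 3 SD above the untreated control mean, in both duplicate wells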;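 also: counter screen of KCNQ2 potentiator hits so any rise reflects channel-independent effects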
KCNQ1 sel pot – selectivity of KCNQ2 potentiators: effect on human KCNQ1; shares compounds with KCNQ2 enhance; activation over 3SD threshold, % at 10 µM; AID 2283; CHO KCNQ1 stable, FluxOR thallium flux fluorescence; beyond 3SD, as % of vehicle-control signal; actives 28% (n = 1,200);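 active = fluorescence ratio rise of at least 3 SD of vehicle wells above their mean, in both replicate wells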
KCNQ2 pot confirm – confirmation of rat KCNQ2 potassium channel potentiators. shares compounds with KCNQ2 enhance. CHO-KCNQ2 cells, FluxOR thallium flux fluorescence. potentiation, less the hit threshold, % at 10 µM. actives 68% (n = 1,200). AID 2287;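 active = fluorescence ratio rising 3 SD or more over the vehicle control mean in both replicates, plus primary screen hit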;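 also: peak minus minimum thallium fluorescence divided by baseline after K/Tl stimulus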
Kir2-1 sel – tests whether KCNQ2 potentiators also affect mouse Kir2.1 | shares compounds with KCNQ2 enhance | HEK293 Kir2.1, FluxOR thallium flux fluorescence | activity over 3SD threshold, % at 10 µM | actives 2% (n = 1,200) | AID 2345;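 active = fluorescence ratio rise of at least 3 SD above the vehicle-control mean, seen in both replicates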
KCNQ2 W236L MoA – potentiates the retigabine-insensitive rat KCNQ2 W236L mutant channel; shares compounds with KCNQ2 enhance; CHO KCNQ2-W236L, automated patch clamp current; current increase over 3SD of negative controls (%), active compounds read high, % at 25 µM; actives 10% (n = 940); AID 2558;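 active = current increase at least 3 SD of the untreated controls above them in both duplicate recordings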
Target sequence (O88943 whole entry W236L, looked up): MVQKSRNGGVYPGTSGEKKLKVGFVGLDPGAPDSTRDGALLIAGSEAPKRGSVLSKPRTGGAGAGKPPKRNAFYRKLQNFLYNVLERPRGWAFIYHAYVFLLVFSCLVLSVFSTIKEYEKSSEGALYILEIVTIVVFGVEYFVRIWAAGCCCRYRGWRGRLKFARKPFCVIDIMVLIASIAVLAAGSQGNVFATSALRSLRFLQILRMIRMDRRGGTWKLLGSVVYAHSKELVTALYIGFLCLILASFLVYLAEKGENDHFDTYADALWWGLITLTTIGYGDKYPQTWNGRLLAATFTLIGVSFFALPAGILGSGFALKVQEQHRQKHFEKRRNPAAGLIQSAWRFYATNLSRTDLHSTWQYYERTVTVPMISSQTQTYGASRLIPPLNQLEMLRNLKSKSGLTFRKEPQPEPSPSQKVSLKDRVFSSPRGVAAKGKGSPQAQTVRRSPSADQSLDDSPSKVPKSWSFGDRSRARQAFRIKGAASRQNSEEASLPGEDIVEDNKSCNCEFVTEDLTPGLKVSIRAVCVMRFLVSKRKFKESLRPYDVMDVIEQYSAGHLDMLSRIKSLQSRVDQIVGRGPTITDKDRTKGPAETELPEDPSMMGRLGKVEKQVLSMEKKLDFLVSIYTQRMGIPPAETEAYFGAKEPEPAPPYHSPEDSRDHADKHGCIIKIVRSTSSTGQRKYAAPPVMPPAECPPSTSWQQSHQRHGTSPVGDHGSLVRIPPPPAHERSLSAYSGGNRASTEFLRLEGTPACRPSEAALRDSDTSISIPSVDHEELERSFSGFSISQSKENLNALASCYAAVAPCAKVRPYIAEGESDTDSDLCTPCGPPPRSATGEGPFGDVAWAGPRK
Of the large screens only hits and unclear results are named; the others gave an inactive call (follow-up assays come after a bar, where shown); ! = not active in a repeat.

CCOc1ccccc1NS(=O)(=O)c1c(C)[nH]c(C)c1C(=O)N1CCCCC1	none (no result: KCNQ2 enhance)
COc1ccc(NC(=O)COC(=O)CCNS(=O)(=O)c2ccc(Cl)cc2)cc1	none
CCOC(=O)C(NC(=O)c1ccccc1)=C1C=C(C)OC(C)=C1	KCNQ2 enhance 6.82 | Kir21 confirm inactive | HEK293 Tl flux inactive | CHO-K1 Tl ctr 1.7 | KCNQ1 sel pot inactive | KCNQ2 pot confirm 8.7 | Kir2-1 sel inactive | KCNQ2 W236L MoA inactive
O=C(NC12CC3CC(CC(C3)C1)C2)c1cc(F)c(F)c(F)c1F	none (no result: KCNQ2 enhance)
O=C(COC(=O)CC(c1ccccc1)c1ccccc1)NCc1ccc(Cl)cc1	none (no result: KCNQ2 enhance)
Cc1ccc(C)c(NC(=S)NNC(=O)c2sccc2C)c1	none
CC(C)=CCc1c(O)cc(O)c2c1OC(c1ccc(O)cc1)CC2=O (centres undefined)	KCNQ2 block -7.77 | Kir21 confirm 62.0% | HEK293 Tl flux inactive
Nn1c(SCC(=O)Nc2ccccc2F)nnc1-c1cccs1	none
COc1cccc(CN2CCC(N(CCc3ccccc3)Cc3ccccc3)CC2)c1OC	none (no result: KCNQ2 enhance)
CC(C)CNc1nc(N)c([N+](=O)[O-])c(N2CCCCCC2)n1	none
CCOc1c(Cl)cc(CNCC(C)C)cc1OC	none
COc1cccc(OCCOc2ccc(/C=C3/SC(=S)NC3=O)cc2)c1	KCNQ2 enhance 7.41 | Kir21 confirm inactive | HEK293 Tl flux inactive | CHO-K1 Tl ctr inactive | KCNQ1 sel pot inactive | KCNQ2 pot confirm inactive | Kir2-1 sel inactive
CN1C(CC(=O)Nc2ccc(Cl)cc2Cl)c2ccccc2CC1(C)C (centres undefined)	none (no result: KCNQ2 enhance)
O=C(Nc1ccc(CSc2ccccc2)cc1)c1ccco1	KCNQ2 enhance 6.9 | Kir21 confirm inactive | HEK293 Tl flux inactive | CHO-K1 Tl ctr 76 | KCNQ1 sel pot inactive | KCNQ2 pot confirm inactive | Kir2-1 sel inactive | KCNQ2 W236L MoA inactive
CCOC(=O)c1csc(N/N=C2\CCCc3ccccc32)n1	KCNQ2 enhance 5.5 | Kir21 confirm inactive | HEK293 Tl flux inactive | CHO-K1 Tl ctr 22 | KCNQ1 sel pot inactive | KCNQ2 pot confirm inactive | Kir2-1 sel inactive | KCNQ2 W236L MoA inactive
CCc1ccccc1NC(=O)C1CCN(S(=O)(=O)c2ccc3c(c2)N(C(C)=O)CCO3)CC1	none (no result: KCNQ2 enhance)
CC(=O)Nc1ccc(S(=O)(=O)Nc2nc3ccccc3nc2Nc2ccc(O)c(C(=O)O)c2)cc1	none (no result: KCNQ2 enhance)
NC(=O)COC(=O)c1ccccc1SCC(=O)NC1CCCCCC1	none
Cc1nc(SCC(=O)NCc2ccco2)c2c(C)c(C)sc2n1	none (no result: KCNQ2 enhance)
Cc1ccc(NC(=O)CSc2nnnn2-c2cccnc2)c(C)c1	none
Nc1ccc2nc(SCc3ccc([N+](=O)[O-])cc3)sc2c1	none (no result: KCNQ2 enhance)
COc1ccc(N2CCN(C(=O)c3oc4ccccc4c3C)CC2)cc1	none (no result: KCNQ2 enhance)
CSc1ccc2c(c1)C(N1CCN(C)CC1)Cc1ccccc1S2 (centres undefined)	KCNQ2 block -6.8! | Kir21 confirm 40% | HEK293 Tl flux inactive
CSCCCNC(=S)N1CCc2ccccc2C1	none
Cc1cc(C)nc(SCCCNCc2ccc(Br)cc2)n1	none | Kir21 confirm 45% | HEK293 Tl flux inactive
Cc1ccc(NCc2ccccc2OCc2ccccc2F)cc1	none (no result: KCNQ2 enhance)
O=C(CN(Cc1ccc(F)cc1)C(=O)CCC(=O)Nc1nccs1)NCc1ccc(F)cc1	none (no result: KCNQ2 enhance)
CC(C)c1ccc(C(C)NC(=S)NC2CCCCC2)cc1 (centres undefined)	KCNQ2 enhance 16.4 | Kir21 confirm inactive | HEK293 Tl flux inactive | CHO-K1 Tl ctr inactive | KCNQ1 sel pot inactive | KCNQ2 pot confirm 39.4 | Kir2-1 sel inactive | KCNQ2 W236L MoA inactive
CCCCC(=O)Nc1ccc(C(=O)NN2C(=O)c3ccccc3C2=O)cc1	none
O=C1C(Cc2c[nH]c3ccccc23)NC(=S)N1Cc1ccccc1 (centres undefined)	none (no result: KCNQ2 enhance) | Kir21 confirm 48.0% | HEK293 Tl flux inactive
CCC1=NN(C(=O)c2ccc(Cl)cc2)C(O)(c2ccc(C)cc2)C1 (centres undefined)	none
CN(c1ccc(Cl)cc1)c1cc(=O)n(C)c2ccccc12	none (no result: KCNQ2 enhance) | Kir21 confirm inactive | HEK293 Tl flux inactive
COc1ccc(-c2nc(CS(=O)(=O)CC(=O)NCc3cccc(OC)c3OC)c(C)o2)cc1	none (no result: KCNQ2 enhance)
CC(C)=CC(=O)Nc1c(C)cc(C)cc1Cl	KCNQ2 enhance 11.2 | Kir21 confirm inactive | HEK293 Tl flux inactive | CHO-K1 Tl ctr inactive | KCNQ1 sel pot inactive | KCNQ2 pot confirm 28.2 | Kir2-1 sel inactive | KCNQ2 W236L MoA inactive
O=C1c2ccc3c4c(ccc(c24)C(=O)N1c1ccc(O)cc1)C(=O)N(c1ccc(O)cc1)C3=O	KCNQ2 enhance 11.4 | Kir21 confirm inactive | HEK293 Tl flux inactive | CHO-K1 Tl ctr 2.5 | KCNQ1 sel pot 44.6 | KCNQ2 pot confirm inactive | Kir2-1 sel inactive
Cc1ccc(NC(=O)C(C)OC(=O)Cc2c[nH]c3ccccc23)cc1 (centres undefined)	none | Kir21 confirm 52% | HEK293 Tl flux inactive
CCOc1ccc(CCNC(=O)c2cc3c(s2)CS(=O)(=O)C3)cc1OCC	none
Cc1sc2ncnc(SCC(=O)c3cccs3)c2c1C	KCNQ2 enhance 6.9 | Kir21 confirm inactive | HEK293 Tl flux inactive | CHO-K1 Tl ctr inactive | KCNQ1 sel pot inactive | KCNQ2 pot confirm inactive | Kir2-1 sel inactive | KCNQ2 W236L MoA inactive
Cc1cccc(NC(=O)NCCCCc2ccccc2)c1	none (no result: KCNQ2 enhance)
COC(=O)c1ccc(OCC(O)CN2CCN(C(=O)c3ccco3)CC2)c(OC)c1 (centres undefined)	none (no result: KCNQ2 enhance)
CC1CCCC(NC(=S)Nc2cccc(S(=O)(=O)N(C)C)c2)C1C (centres undefined)	none
Cc1c(C)n(Cc2ccccc2)c2ccc(C(=O)OCCN(C)C)cc12	none (no result: KCNQ2 enhance) | Kir21 confirm 26% | HEK293 Tl flux inactive
CCOc1ccc(C(=S)N2CCCC2)c(OCC)c1	none
CCCCCN=C(N)N/N=C/c1c[nH]c2ccc(OC)cc12	KCNQ2 enhance 8.75 | Kir21 confirm inactive | HEK293 Tl flux inactive | CHO-K1 Tl ctr 50.9 | KCNQ1 sel pot inactive | KCNQ2 pot confirm inactive | Kir2-1 sel inactive
Cc1ccc(C(O)(CNCc2ccccc2)c2ccccc2)cc1 (centres undefined)	none (no result: KCNQ2 enhance) | Kir21 confirm 46% | HEK293 Tl flux inactive
O=C(Nc1cccc(C(F)(F)F)c1)c1csc(-c2ccncc2)n1	none
